In PubChem BioAssay AID2685 (National Center for Advancing Translational Sciences (NCATS), 2010):
Hit rate of the full screen: of about 320,000 compounds, about 2,100 (0.66%) were called active. Not shown: some 53% with an inconclusive outcome. Calls follow the shape of the dose curve; as a rule, active = well fitted inhibition curve with a large enough effect in the signal ratio, with a control signal flat (not every such curve was filed as active); inconclusive = small, poorly fitted or top-dose-only effect, or effect the other way, or a change in a side signal; inactive = flat fitted curve, though single readings scatter; the % refers to the signal ratio. What follows is part of a selection rich in actives, with near analogues and random picks from the rest.

Assay: qHTS Assay for Lipid Storage Modulators in Drosophila S3 Cells;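 as to cell number change: cells counted by Cell Tracker Red CMTPX staining in the red channel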; as to lipid storage change, negative = inhibition: % is scaled to controls: 0 for no effect and ±100 for the full control effect
Settings: BODIPY lipid droplet fluorescence, 18-24 h, cells fed with added oleic acid; cell number change: measured here: cell count max response; series mostly up to 46.1 µM; lipid storage change, negative = inhibition: at the top concentration
Source text: NIH Molecular Libraries Probe Production Centers Network [MLPCN] NIH Chemical Genomics Center [NCGC] MLPCN Grant: 1 R03 MH085686-01 Assay Submitter (PI): Beller, Mathias; Max-Planck-Institut fur Biophysikalische Chemie NCGC Assay Overview: Storing lipids as a reservoir for energy or the anabolism of elementary metabolites is a common feature of probably all cells and is conserved from bacteria to humans. The universal cellular lipid storage organelle is the so-called lipid storage droplet (LD). Although ubiquitous, LDs share a simple structure composed of a hydrophobic core that harbors the storage lipids, which is shielded by a droplet-specific phospholipid monolayer to which proteins are attached. The current model of LD biogenesis involves an incorporation of the lipid core into the membrane leaflets of the endoplasmic reticulum (ER) followed by a subsequent budding-like maturation of a LD, which ultimately pinches off. Once released, LD volume can increase by localized lipogenesis or fusion of existing droplet. Storage lipids are re-mobilized enzymatically by lipase activity. Lipase regulation in the adipocyte is heavily studied and involves multiple components including catecholamine signaling, the LD-associated proteins Perilipin and comparative gene identification (CGI-58) and at least two lipases named hormone sensitive lipase (HSL) and adipocyte triglyceride lipase (ATGL). LD regulation outside of the adipocyte is poorly understood and only few components are known. However, there is an urgent need to learn more about ectopic fat depots as mislocalized storage of lipids, for example in the liver or muscle, is an eminent health problem associated with insulin resistance or the metabolic syndrome. We developed a laser-scanning cytometer assay to enable 1,536-well screening and combined the results of the small molecules screen with an RNAi database based on lipid storage.
Triacsin C (Sigma-Aldrich T-4540), an inhibitor of long-chain fatty acyl CoA synthetase that blocks synthesis of triglycerides, was used as a positive control for lipid under-storage. A total of 23 nL of compound solution of different concentrations were transferred to the assay plates using a Kalypsys pin tool equipped with a 1,536-pin array containing 10-nL slotted pins (FP1S10, 0.457-mm diameter, 50.8 mm long; V&P Scientific). One microliter of oleic acid (400 uM) was added, and the plate was lidded with stainless steel rubber gasket lined lids containing pinholes. […] Fluorescence was detected by excitation of the fluorophores with a 488-nm laser on an Acumen Explorer (TTP Lab Tech). The total intensity in channel 2 (500-530 nm) reflected lipid droplet accumulation. Cells were detected using channel 3 (575-640 nm) with 5-um width and 100-um depth filters. The ratio of the number of objects in PMT channel 2 over the number of objects in PMT channel 3 was also calculated. Percent activity was computed relative to an internal control (100% inhibited lipid droplet deposition due to the presence of 20 uM Triacsin C), which was added to 32 wells/plate.
Potency is read from the fitted curve at half-maximal effect.

SMILES	outcome	cell number change	lipid storage change, negative = inhibition	Potency
CCC(Sc1nc(C)cc(=O)[nH]1)C(=O)Nc1nc2c(s1)CCCC2 (stereo not given)	–	-8.37%	–	14.6 µM (active)
C=CCN1C(=O)C2(OCCO2)c2cc(C)ccc21	–	5.32%	-2.45% (inactive)	–
CCN1C(=O)[C@H]2[C@@H](c3ccc(-c4ccc(OC)cc4)cc3)N[C@@](CC(C)C)(C(=O)OC)[C@H]2C1=O	–	12.8%	-25.2% (inactive)	–
Oc1ccc(Br)cc1-c1cc(-c2ccccc2Cl)[nH]n1	–	-23.2%	-22.2% (inactive)	–
COc1ccc(-c2csc(Nc3ccccc3)[n+]2CC(O)c2ccc([N+](=O)[O-])cc2)cc1 (stereo not given)	–	-3.41%	-0.0678% (inactive)	–
COc1ccc(-c2nnc3ccc(SCC(=O)Nc4cc(C)on4)nn23)cc1	–	8.27%	0.462% (inactive)	–
Cc1cccc(N2CC(C(=O)Nc3ccccc3N3CCCC3)CC2=O)c1C (stereo not given)	–	–	29.9% (inactive)	–
COc1ccc(NC(=O)CCN2CCCCC2)cc1	–	-13.9%	–	18.4 µM (active)
C/C(N)=C(/C#N)C(=O)COC(=O)c1ccc(NC(N)=O)cc1	–	13.4%	7.52% (inactive)	–
CCOC(=O)C1=C(CS(=O)(=O)c2ccc(Cl)cc2)NC(=O)NC1c1ccc(O)c(OC)c1 (stereo not given)	–	23%	-8.07% (inactive)	–
Cc1ccccc1S(=O)(=O)Cc1ccc(C(=O)NCCCN2CCCC2)o1	–	13.9%	1.07% (inactive)	–
CCOc1ccc(/C=N/n2c(SC)nnc(C(C)(C)C)c2=O)cc1	–	-13.9%	3.3% (inactive)	–
COc1cc(C(=O)NCCOc2ccccc2)cc(OC)c1OC	–	-10.6%	1.93% (inactive)	–
CCOC(=O)C1=C(C)N=C2SCCC(=O)N2C1c1cccs1 (stereo not given)	–	-2.29%	9.97% (inactive)	–
Cc1c(C(=O)NCCC2=CCCCC2)oc2ccc(S(=O)(=O)N3CCOCC3)cc12	–	-13.3%	16.1% (inactive)	–
C=CCn1c(=O)c(C(=O)Nc2ccccc2C)c(O)c2ccccc21	–	-12.3%	–	18.4 µM (active)
COc1ccc(CCNC(=O)COC(=O)c2sc(C)nc2C)cc1	–	13.9%	-22.8% (inactive)	–
O=C(Nc1cccc(C(=O)O)c1)/C(=C\c1ccco1)NC(=O)c1ccccc1	–	13%	-5.58% (inactive)	–
CC(=O)Nc1ccc(S(=O)(=O)NC(CC(=O)NC2CCCCC2C)C(C)C)cc1 (stereo not given)	inactive	–	–	–
CN(C)c1cc(Nc2ccc(O)cc2)c([N+](=O)[O-])c2nonc12	–	4.46%	-2.02% (inactive)	–
COc1cccc(CNC(=O)c2cc(C3CC3)nc3c2cnn3C(C)C)c1	–	5.87%	-14.5% (inactive)	–
COCCCNC(=O)COc1cc2c(c3oc(=O)c(C)c(C)c13)CCC(C)(C)O2	–	14.5%	-1.02% (inactive)	–
CCOc1ccccc1N1C(=O)c2ccc(C(=O)O)cc2C1=O	–	-1.3%	–	4.61 µM (active)
CCOC(=O)c1ccc(NC(=S)N2CCCC(C)C2)cc1 (stereo not given)	–	4.19%	-12.9% (inactive)	–
O=Cc1ccc(OCC(=O)Nc2ccccc2-c2ccccc2)cc1	–	18%	8.41% (inactive)	–
Cc1ccc(S(=O)(=O)CCc2nc3ccccc3s2)cc1C	–	19.6%	–	18.4 µM (active)
Cc1ccc2cccc(Oc3nnnn3-c3ccccc3)c2n1	inactive	10.6%	–	–
O=C(NC(Cc1ccccc1)C(=O)O)/C(=C/c1cccc(Br)c1)NC(=O)c1ccco1 (stereo not given)	–	–	–	1.84 µM (active)
O=C(CNC(=O)c1ccncc1)N/N=C/c1cc(Br)ccc1O	inactive	-8.8%	–	–
